In ChEMBL document CHEMBL3433997, “St. Jude Leishmania screening dataset” (2016):

Assays:
Format in all cases: functional
[1] = target: Solute carrier family 2, facilitated glucose transporter member 1 (Homo sapiens) (UniProt P11166); assay: ST_JUDE_LEISH: Cytotoxicity at 2uM final concentration against transgenic Leishmania Mexicana promastigotes LmGLUT1 that are glucose transport deficient and complemented with the human glucose transporter GLUT1. Activity is measured by DNA content using SYBR green in vitro
Solute carrier family 2, facilitated glucose transporter member 1 (Homo sapiens), sequence (P11166 whole entry): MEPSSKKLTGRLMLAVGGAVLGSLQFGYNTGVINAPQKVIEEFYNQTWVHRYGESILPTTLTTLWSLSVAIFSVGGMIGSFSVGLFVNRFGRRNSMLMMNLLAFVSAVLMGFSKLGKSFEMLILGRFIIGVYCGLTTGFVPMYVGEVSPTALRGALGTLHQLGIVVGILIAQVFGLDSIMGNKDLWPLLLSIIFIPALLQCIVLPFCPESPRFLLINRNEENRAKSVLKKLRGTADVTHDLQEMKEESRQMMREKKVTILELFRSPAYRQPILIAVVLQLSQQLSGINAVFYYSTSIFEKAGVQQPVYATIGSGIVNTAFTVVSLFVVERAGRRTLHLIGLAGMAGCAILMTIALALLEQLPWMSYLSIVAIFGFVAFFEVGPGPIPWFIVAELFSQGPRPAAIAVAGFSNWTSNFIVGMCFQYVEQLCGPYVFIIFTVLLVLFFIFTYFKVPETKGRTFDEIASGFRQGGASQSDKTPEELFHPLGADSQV

[2] = target: Hexose transporter 1 (Plasmodium falciparum) (UniProt O97467); assay: ST_JUDE_LEISH: Cytotoxicity at 2uM final concentration against transgenic Leishmania Mexicana promastigotes LmPfHT that are glucose transport deficient and complemented with the Plasmodium falciparum hexose transporter. Activity is measured by DNA content using SYBR green in vitro
[3] = target: Glucose transporter (Leishmania mexicana) (UniProt O61059); assay: ST_JUDE_LEISH: Cytotoxicity at 2uM final concentration against transgenic Leishmania Mexicana promastigotes LmGT2 that are glucose transport deficient and complemented with the L. Mexicana glucose transporter 2. Activity is measured by DNA content using SYBR green in vitro

Q: How did the inhibition [1] turn out when O=C(/C=C/c1ccc(F)cc1)NC1CCC(CCN2CCc3ccc(-n4cccn4)cc3CC2)CC1 (stereo not drawn) was run?
A: 11.7%

Q: What about the inhibition [2] of the same molecule?
A: 12.9%

Q: What about the inhibition [3] of the same molecule?
A: 7.81%

Q: O=C(Nc1cccc(CN2CCCN(Cc3ccsc3)CC2)c1)c1ccc(-c2ccccc2)cc1 was tested. Which inhibition [1] did it give?
A: 2.55%

Q: And the inhibition [2]?
A: 3.01%

Q: And the inhibition [3]?
A: 1.6%

Q: Which inhibition [1] does the source give for CN1CCN(c2cc(NC(=O)Nc3ccc(-c4ccncc4)c(Cl)c3)ccc2Br)CC1 here?
A: 10.9%

Q: And the inhibition [2]?
A: 8.89%

Q: And the inhibition [3]?
A: 10.5%

Q: For OC(CNCc1ccccc1)c1cc(OCc2ccccc2)cc(OCc2ccccc2)c1 (stereo not drawn), which inhibition [1] is on record?
A: -0.14%

Q: And the inhibition [2]?
A: -1.19%

Q: And the inhibition [3]?
A: -0.63%

Q: Which inhibition [1] does the source give for CN1CCN(CCCN(Cc2ccc(-c3cccc(CNC4CCCC4)c3)cc2)C(=O)/C=C/c2ccccc2)CC1 here?
A: 10.2%

Q: And the inhibition [2]?
A: 9.42%

Q: And the inhibition [3]?
A: 6.94%

Q: Which inhibition [1] does the source give for O=C1CC(C(=O)Nc2cccc(-c3cccc(-c4nc5ccccc5[nH]4)c3)c2)c2ccccc2N1 (stereo not drawn) here?
A: 7.77%

Q: And the inhibition [2]?
A: 6.55%

Q: And the inhibition [3]?
A: 0.51%

Q: For C=CCOC(=O)N1CCC(CNCc2ccc(-c3cccc(-c4nc5cccc(C)c5[nH]4)c3)cc2)C1 (stereo not drawn), which inhibition [1] is on record?
A: -0.46%

Q: What about the inhibition [2] of the same molecule?
A: -0.4%

Q: What about the inhibition [3] of the same molecule?
A: -2.77%

Q: With CCCCCN1CCCC(NS(=O)(=O)c2ccc(C(=O)Nc3cccc(C(F)(F)F)c3)cc2)C1 (stereo not drawn) as the molecule, how does the inhibition [1] read?
A: 1.16%

Q: And the inhibition [2]?
A: 2.32%

Q: And the inhibition [3]?
A: 0.39%

Q: For O=C(Nc1cccc(CN2CCCN(Cc3ccc(O)cc3)CC2)c1)c1cccc(C(F)(F)F)c1, which inhibition [1] is on record?
A: 10.5%

Q: And the inhibition [2]?
A: 9.62%

Q: And the inhibition [3]?
A: 11.3%

Q: How did the inhibition [1] turn out when CCOc1cc(C)ccc1C1CCN(CCCCNC(=O)c2coc(-c3ccc(Cl)cc3)c2)CC1 was run?
A: 0.96%

Q: What about the inhibition [2] of the same molecule?
A: 3.18%

Q: And the inhibition [3]?
A: 2.06%

Q: What does the source list for C[C@@H](Oc1cc(-n2cnc3ccc(OCC4CCN(S(C)(=O)=O)CC4)cc32)sc1C(N)=O)c1ccccc1C(F)(F)F?
A: inhibition [1]: 11.6%; inhibition [2]: 9.1%; inhibition [3]: 4.63%

Q: What does the source list for O=C(C=Cc1ccc(Cl)c(Cl)c1)NCCCCCN1CCCC(CCCNC(=O)c2cccs2)C1 (stereo not drawn)?
A: inhibition [1]: 6.06%; inhibition [2]: 3.58%; inhibition [3]: 5.16%

Q: How did the inhibition [1] turn out when CCn1ccc2c(N3CCCC3=O)cc(C(=O)N[C@@H](Cc3ccccc3)[C@H](O)CNCc3cccc(OC)c3)cc21 was run?
A: 1.06%

Q: And the inhibition [2]?
A: 1.98%

Q: And the inhibition [3]?
A: 0.14%

Q: Which results are given for N#Cc1ccc(-c2ccc(C(=O)NCCCCN3CCC(c4ccc5c(c4OCC(N)=O)CCCC5)CC3)nc2)cc1?
A: inhibition [1]: 3.35%; inhibition [2]: 0.86%; inhibition [3]: 2.97%

Q: Which results are given for COc1ccccc1C1CN(CCNC(=O)c2nc(C)c[nH]2)Cc2ccccc2O1 (stereo not drawn)?
A: inhibition [1]: 0.43%; inhibition [2]: 2.02%; inhibition [3]: 5.66%

Q: Which results are given for Cc1nn(-c2ccccc2)nc1C(=O)N(Cc1ccc(-c2ccc(CNCCc3ccc(S(C)(=O)=O)cc3)cn2)cc1)C(C)CN(C)C (stereo not drawn)?
A: inhibition [1]: 0.95%; inhibition [2]: 3.63%; inhibition [3]: 3.9%

Q: How did the inhibition [1] turn out when CN(C)CCC1CCN(CCS(=O)(=O)c2cccc(Nc3ncc(-c4cccc(F)c4)cn3)c2)CC1 was run?
A: -2.08%

Q: And the inhibition [2]?
A: 0.49%

Q: And the inhibition [3]?
A: 9.03%

Q: For COc1cc2nc(N3CCN(C(=O)c4c(Cl)nsc4-c4ccccc4Cl)CC3)nc(N)c2cc1OC, which inhibition [1] is on record?
A: 10.5%

Q: And the inhibition [2]?
A: 8.35%

Q: What about the inhibition [3] of the same molecule?
A: 5.08%

Q: Which results are given for Cc1cc(=O)c(-c2ccc(OCCSc3ccc(C(F)(F)F)cn3)cc2)c(C)[nH]1?
A: inhibition [1]: 2.89%; inhibition [2]: 5.13%; inhibition [3]: 2.2%

Q: With Cc1cccc2nc(-c3cccc(-c4ccc(CN5CCCC5CN)cc4)c3)[nH]c12 (stereo not drawn) as the molecule, how does the inhibition [1] read?
A: 1.85%

Q: What about the inhibition [2] of the same molecule?
A: 0.15%

Q: What about the inhibition [3] of the same molecule?
A: 0.68%

Q: Which inhibition [1] does the source give for NC(=O)c1cccc(C(=O)Nc2cccc(-c3cccc(-c4nc5cc(C(F)(F)F)ccc5[nH]4)c3)c2)c1 here?
A: -0.51%

Q: And the inhibition [2]?
A: 0.13%

Q: What about the inhibition [3] of the same molecule?
A: 0.83%

Q: With N#Cc1cccc(NC(=O)Nc2cccc(-c3cccc(-c4nc5ccccc5[nH]4)c3)c2)c1 as the molecule, how does the inhibition [1] read?
A: 5.25%

Q: And the inhibition [2]?
A: 5.22%

Q: What about the inhibition [3] of the same molecule?
A: 3.75%

Q: Cc1ccc(NC(=O)C2CCC2)cc1-c1ccc(C(=O)NCC2CC2)cc1 was tested. Which inhibition [1] did it give?
A: 1.36%

Q: What about the inhibition [2] of the same molecule?
A: 0.51%

Q: And the inhibition [3]?
A: 0.3%

Q: Cc1cc(N2CCCC2)nc(Nc2ccc(NC(=O)c3ccccc3F)cc2)n1 was tested. Which inhibition [1] did it give?
A: 1.09%

Q: What about the inhibition [2] of the same molecule?
A: 2.77%

Q: And the inhibition [3]?
A: -0.95%

Q: What does the source list for CC1CN(CCCn2c3ccccc3c3ccc(C(=O)CCCN(C)C)cc32)CC(C)N1 (stereo not drawn)?
A: inhibition [1]: 1.15%; inhibition [2]: 1.4%; inhibition [3]: 1.24%

Q: Which inhibition [1] does the source give for N#Cc1cc(C(=O)c2cc(Cl)ccc2O)cn(-c2cc(Cl)cc(Cl)c2)c1=O here?
A: 2.16%

Q: What about the inhibition [2] of the same molecule?
A: 3.14%

Q: What about the inhibition [3] of the same molecule?
A: 2%

Q: CCOc1cc(C=Cc2nc(O)c3ccccc3n2)cc(Cl)c1O was tested. Which inhibition [1] did it give?
A: 5.1%

Q: And the inhibition [2]?
A: 4.12%

Q: And the inhibition [3]?
A: 2.7%

Q: Which inhibition [1] does the source give for O=C(/C=C/c1ccc(Cl)cc1)Nc1ccc2nc(CN3CCCC3)ccc2c1 here?
A: 5.3%

Q: And the inhibition [2]?
A: 6.73%

Q: And the inhibition [3]?
A: 5.54%

Q: Which inhibition [1] does the source give for COc1ccc2ncc(F)c(CCN3CCC(NCc4cc(OC)c5c(c4)OCCO5)CC3)c2n1 here?
A: 7.06%

Q: And the inhibition [2]?
A: 6.92%

Q: And the inhibition [3]?
A: 1.31%

Q: Which results are given for O=C(Nc1cccc(-c2ccc(-c3nc4cc(F)ccc4[nH]3)cc2)c1)c1ccncc1?
A: inhibition [1]: 4.46%; inhibition [2]: 2.3%; inhibition [3]: 2.96%

Q: What does the source list for CN1CCC(Oc2ccc(CN3CC[C@H](NC(=O)c4ccc(F)c(F)c4)C3)c3ccccc23)C1 (stereo partly drawn)?
A: inhibition [1]: 1.65%; inhibition [2]: 1%; inhibition [3]: 2.7%

Q: Which results are given for Fc1ccc(-c2cncc(-c3ccc(F)cc3)n2)cc1?
A: inhibition [1]: 9.28%; inhibition [2]: 6.64%; inhibition [3]: 8.06%

Q: For COc1cc2ccccc2c(OC)c1CCNCCCCNCCc1c(OC)cc2ccccc2c1OC, which inhibition [1] is on record?
A: 10.9%

Q: What about the inhibition [2] of the same molecule?
A: 12.1%

Q: What about the inhibition [3] of the same molecule?
A: 14.6%

Q: How did the inhibition [1] turn out when Cn1nc(C(F)(F)F)c(-c2ccc(F)cc2)c1NC(=O)Nc1ccc(F)cc1 was run?
A: 3.38%

Q: What about the inhibition [2] of the same molecule?
A: 4.67%

Q: And the inhibition [3]?
A: 4.05%

Q: Which results are given for NC(=O)c1cccc(C(=O)Nc2cccc(-c3ccc(-c4nc5cc(C(F)(F)F)ccc5[nH]4)cc3)c2)c1?
A: inhibition [1]: 0.31%; inhibition [2]: 4.83%; inhibition [3]: 2.53%

Q: Oc1ccc(CCNc2nc(NCc3ccccc3-c3ccccc3)nc(N3CCCNCC3)n2)cc1 was tested. Which inhibition [1] did it give?
A: 0.19%

Q: And the inhibition [2]?
A: 2.05%

Q: What about the inhibition [3] of the same molecule?
A: 0.48%

Q: With CC(CNC(=O)C(c1cc2ccccc2o1)N1CCN(C(c2ccccc2)c2ccccc2)CC1)c1ccccc1 (stereo not drawn) as the molecule, how does the inhibition [1] read?
A: 3.49%

Q: What about the inhibition [2] of the same molecule?
A: 3.31%

Q: What about the inhibition [3] of the same molecule?
A: 3.92%

Q: How did the inhibition [1] turn out when C#CCOc1ccc(N2C(N)=NC(N)=NC2(C)C)cc1 was run?
A: 2.23%

Q: And the inhibition [2]?
A: 1.16%

Q: And the inhibition [3]?
A: -0.42%

Q: For Cn1nc(C(F)(F)F)c(-c2ccc(Br)cc2)c1NC(=O)Nc1ccc(F)cc1F, which inhibition [1] is on record?
A: 1.12%

Q: And the inhibition [2]?
A: 1.19%

Q: And the inhibition [3]?
A: 1.25%

Q: Which inhibition [1] does the source give for Cc1noc(NC(=O)c2sc3ccccc3c2O)c1C here?
A: 1.04%

Q: What about the inhibition [2] of the same molecule?
A: 0.61%

Q: And the inhibition [3]?
A: -0.8%

Q: How did the inhibition [1] turn out when Cc1ccc(-c2cc3nc4c(c(NCCCn5ccnc5)n3n2)CCC4)cc1 was run?
A: 2.77%

Q: What about the inhibition [2] of the same molecule?
A: 1.6%

Q: And the inhibition [3]?
A: 0.92%

Q: With CCOC(=O)c1ccc(N(CCCN(CCCN(c2ccc(C(=O)OCC)cc2)S(=O)(=O)c2ccc(C)cc2)CCc2ccc(O)cc2)S(=O)(=O)c2ccc(C)cc2)cc1 as the molecule, how does the inhibition [1] read?
A: 2.89%

Q: What about the inhibition [2] of the same molecule?
A: 2.43%

Q: What about the inhibition [3] of the same molecule?
A: 1.65%

Q: With CN1CCC(N2CCN(Cc3cccc(-c4ccc(-c5nc6cc(F)ccc6[nH]5)cc4)c3)CC2)CC1 as the molecule, how does the inhibition [1] read?
A: 2.43%

Q: What about the inhibition [2] of the same molecule?
A: 3.05%

Q: And the inhibition [3]?
A: 2.66%

Q: Which inhibition [1] does the source give for CN(Cc1cccc(O)c1)C1CCN(c2cc(NC(=O)c3cccc(F)c3)ccn2)CC1 here?
A: 0.01%

Q: What about the inhibition [2] of the same molecule?
A: 1.18%

Q: And the inhibition [3]?
A: 1.33%

Q: Which results are given for COc1ccc(Cl)cc1NC(=O)C(C)N1CCN(S(=O)(=O)c2ccccc2F)CC1 (stereo not drawn)?
A: inhibition [1]: 4.36%; inhibition [2]: 3.53%; inhibition [3]: 3.44%

Q: Oc1ccc(-c2nc3c4cc(I)ccc4c4ccc(I)cc4c3[nH]2)cc1 was tested. Which inhibition [1] did it give?
A: 2.27%

Q: What about the inhibition [2] of the same molecule?
A: -1.87%

Q: And the inhibition [3]?
A: -2.11%
